# Laboratory results taken from PMC7862700, “An all-to-all approach to the identification of sequence-specific readers for epigenetic DNA modifications on cytosine”.
# Experiments:
# Experiment in all cases: DAPPL (digital affinity profiling via proximity ligation, sequencing); 10 mM Tris-HCl pH 7.5, 50 mM NaCl, 1 mM DTT, 4% glycerol, room temperature, 30 min; GST-TFs on glutathione beads, 16-mer random dsDNA library, 0.1% formaldehyde crosslink after washing; high values mean tight binding
# FLI1 = target: T1, FLI1 (Homo sapiens, UniProt Q01543 1-452); conditions: protein: recombinant; tags: N-terminal GST; dsDNA, one strand shown
# T1 sequence: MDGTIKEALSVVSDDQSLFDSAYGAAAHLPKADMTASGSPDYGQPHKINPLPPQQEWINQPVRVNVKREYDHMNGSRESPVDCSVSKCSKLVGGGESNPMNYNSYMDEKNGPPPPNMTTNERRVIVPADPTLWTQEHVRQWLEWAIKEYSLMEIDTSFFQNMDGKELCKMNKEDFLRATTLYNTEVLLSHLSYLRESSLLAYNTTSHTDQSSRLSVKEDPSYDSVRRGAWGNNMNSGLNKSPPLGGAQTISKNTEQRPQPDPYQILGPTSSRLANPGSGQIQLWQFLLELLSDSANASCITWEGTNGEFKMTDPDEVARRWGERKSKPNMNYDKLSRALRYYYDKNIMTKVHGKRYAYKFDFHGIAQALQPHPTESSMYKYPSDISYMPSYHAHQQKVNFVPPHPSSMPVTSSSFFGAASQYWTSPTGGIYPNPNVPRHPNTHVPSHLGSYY
# Summary of the method: (§1)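 Each value of binding signal is a hexamer's read frequency for a factor divided by the same hexamer's frequency in the tag-only sample. Barcoded, bead-captured GST fusions of human transcription factors made in yeast were pooled with that sample and incubated with 200 nmole of a random double-stranded 16-mer DNA library in Tris/NaCl/DTT/glycerol buffer at room temperature for 30 min. Washing, 0.1% formaldehyde crosslinking, proximity ligation, PCR and Illumina NextSeq500 sequencing followed.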
# ELK1 = target: T2, ELK1 (Homo sapiens, UniProt P19419 1-428); conditions: protein: recombinant; tags: N-terminal GST; dsDNA, one strand shown
# T2 sequence: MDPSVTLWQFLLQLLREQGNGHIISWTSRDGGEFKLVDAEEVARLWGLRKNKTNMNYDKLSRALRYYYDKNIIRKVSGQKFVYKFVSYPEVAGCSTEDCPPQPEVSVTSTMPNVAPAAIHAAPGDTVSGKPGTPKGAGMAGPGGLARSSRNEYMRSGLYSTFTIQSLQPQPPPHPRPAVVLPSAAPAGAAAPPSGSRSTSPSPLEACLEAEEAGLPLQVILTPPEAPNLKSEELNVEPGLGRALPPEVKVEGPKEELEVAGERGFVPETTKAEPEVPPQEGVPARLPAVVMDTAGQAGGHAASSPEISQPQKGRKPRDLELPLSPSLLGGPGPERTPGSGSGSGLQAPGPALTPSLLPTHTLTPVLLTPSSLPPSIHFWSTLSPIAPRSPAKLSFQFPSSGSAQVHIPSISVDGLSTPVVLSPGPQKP
# Summary of the method: as §1
# GABPA = target: T3, GABPA (Homo sapiens, UniProt Q06546 1-454); conditions: protein: recombinant; tags: N-terminal GST; dsDNA, one strand shown
# T3 sequence: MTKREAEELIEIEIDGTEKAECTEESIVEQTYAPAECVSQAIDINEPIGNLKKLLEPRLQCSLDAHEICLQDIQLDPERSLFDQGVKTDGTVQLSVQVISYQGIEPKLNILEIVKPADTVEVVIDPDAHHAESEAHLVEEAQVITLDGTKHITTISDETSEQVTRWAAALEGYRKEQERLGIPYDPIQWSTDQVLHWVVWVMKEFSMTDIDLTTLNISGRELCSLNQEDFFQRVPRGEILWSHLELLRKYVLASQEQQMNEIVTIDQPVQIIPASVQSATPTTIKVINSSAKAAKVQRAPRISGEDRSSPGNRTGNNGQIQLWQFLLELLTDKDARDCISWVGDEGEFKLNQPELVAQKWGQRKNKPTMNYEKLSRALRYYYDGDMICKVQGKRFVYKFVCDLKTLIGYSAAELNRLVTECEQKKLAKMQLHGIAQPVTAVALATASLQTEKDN
# Summary of the method: as §1
# ERG = target: T4, ERG (Homo sapiens, UniProt P11308 1-479); conditions: protein: recombinant; tags: N-terminal GST; dsDNA, one strand shown
# T4 sequence: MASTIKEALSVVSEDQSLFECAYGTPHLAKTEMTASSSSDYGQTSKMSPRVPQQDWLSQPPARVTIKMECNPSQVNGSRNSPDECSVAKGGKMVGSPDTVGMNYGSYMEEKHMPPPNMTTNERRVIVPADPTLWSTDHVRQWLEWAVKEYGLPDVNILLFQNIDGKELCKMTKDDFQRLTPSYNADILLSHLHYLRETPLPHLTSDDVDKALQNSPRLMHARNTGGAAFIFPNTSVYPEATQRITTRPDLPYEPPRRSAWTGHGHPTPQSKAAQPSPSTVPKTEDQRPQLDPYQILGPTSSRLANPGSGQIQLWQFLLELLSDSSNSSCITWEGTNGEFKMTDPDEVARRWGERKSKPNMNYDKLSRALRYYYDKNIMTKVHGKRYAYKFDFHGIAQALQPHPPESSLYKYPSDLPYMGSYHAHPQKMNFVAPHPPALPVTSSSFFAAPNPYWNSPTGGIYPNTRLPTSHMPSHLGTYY
# Summary of the method: as §1
# ELF1 = ELF1 (Homo sapiens, UniProt P32519 1-619); conditions: protein: recombinant; tags: N-terminal GST; dsDNA, one strand shown
# Sequence of ELF1 (P32519 whole entry): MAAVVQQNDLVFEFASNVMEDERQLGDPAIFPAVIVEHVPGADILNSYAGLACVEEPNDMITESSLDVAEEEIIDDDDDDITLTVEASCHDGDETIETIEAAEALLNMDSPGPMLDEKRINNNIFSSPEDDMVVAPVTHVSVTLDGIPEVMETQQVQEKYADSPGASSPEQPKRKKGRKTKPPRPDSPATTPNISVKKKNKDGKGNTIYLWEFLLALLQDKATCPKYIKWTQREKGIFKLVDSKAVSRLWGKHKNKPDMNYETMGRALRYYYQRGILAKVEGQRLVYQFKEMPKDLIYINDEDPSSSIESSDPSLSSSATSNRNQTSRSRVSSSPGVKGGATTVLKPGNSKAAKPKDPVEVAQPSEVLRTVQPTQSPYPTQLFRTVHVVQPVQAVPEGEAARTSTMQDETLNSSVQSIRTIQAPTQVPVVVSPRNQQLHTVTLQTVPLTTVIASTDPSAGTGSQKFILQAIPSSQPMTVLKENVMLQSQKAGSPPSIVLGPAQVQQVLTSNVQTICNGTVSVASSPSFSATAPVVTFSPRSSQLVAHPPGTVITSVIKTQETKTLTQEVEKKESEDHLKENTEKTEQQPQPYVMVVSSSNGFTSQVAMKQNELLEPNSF
# Summary of the method: as §1
# EHF = target: T5, EHF (Homo sapiens, UniProt Q9NZC4 1-300); conditions: protein: recombinant; tags: N-terminal GST; dsDNA, one strand shown
# T5 sequence: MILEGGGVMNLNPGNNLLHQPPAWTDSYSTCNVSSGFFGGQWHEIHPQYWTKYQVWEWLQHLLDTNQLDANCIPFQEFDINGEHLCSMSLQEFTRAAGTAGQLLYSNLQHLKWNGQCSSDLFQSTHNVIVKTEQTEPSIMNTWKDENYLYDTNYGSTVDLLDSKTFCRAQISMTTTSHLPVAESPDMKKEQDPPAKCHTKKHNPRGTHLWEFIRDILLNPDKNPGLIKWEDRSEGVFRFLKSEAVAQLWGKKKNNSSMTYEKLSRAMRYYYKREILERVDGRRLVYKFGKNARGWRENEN
# Summary of the method: as §1
# SPI1 = SPI1 (Homo sapiens, UniProt P17947 1-270); conditions: protein: recombinant; tags: N-terminal GST; dsDNA, one strand shown
# Summary of the method: as §1
# SPIB = SPIB (Homo sapiens, UniProt Q01892 1-262); conditions: protein: recombinant; tags: N-terminal GST; dsDNA, one strand shown
# Sequence of SPIB (Q01892 whole entry): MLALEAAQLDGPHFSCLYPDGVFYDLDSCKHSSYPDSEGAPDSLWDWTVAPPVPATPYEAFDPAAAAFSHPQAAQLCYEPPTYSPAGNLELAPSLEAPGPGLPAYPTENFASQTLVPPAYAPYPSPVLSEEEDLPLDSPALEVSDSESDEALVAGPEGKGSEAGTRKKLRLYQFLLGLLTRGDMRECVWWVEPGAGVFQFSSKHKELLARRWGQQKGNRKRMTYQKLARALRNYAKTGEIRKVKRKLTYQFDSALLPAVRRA
# Summary of the method: as §1
# ELK3 = target: T6, ELK3 (Homo sapiens, UniProt P41970 1-407); conditions: protein: recombinant; tags: N-terminal GST; dsDNA, one strand shown
# T6 sequence: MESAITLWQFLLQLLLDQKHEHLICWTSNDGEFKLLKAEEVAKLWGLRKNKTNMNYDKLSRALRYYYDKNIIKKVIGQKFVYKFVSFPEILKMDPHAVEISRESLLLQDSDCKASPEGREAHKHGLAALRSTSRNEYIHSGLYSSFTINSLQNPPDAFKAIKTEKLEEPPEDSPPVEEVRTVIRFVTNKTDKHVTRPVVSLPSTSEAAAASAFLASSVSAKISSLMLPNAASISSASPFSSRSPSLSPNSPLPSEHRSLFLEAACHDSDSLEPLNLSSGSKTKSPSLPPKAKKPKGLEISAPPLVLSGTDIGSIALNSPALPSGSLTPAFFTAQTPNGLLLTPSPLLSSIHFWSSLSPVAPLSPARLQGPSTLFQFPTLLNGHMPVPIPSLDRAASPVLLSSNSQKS
# Summary of the method: as §1
# FEV = target: T7, FEV (Homo sapiens, UniProt Q99581 1-238); conditions: protein: recombinant; tags: N-terminal GST; dsDNA, one strand shown
# T7 sequence: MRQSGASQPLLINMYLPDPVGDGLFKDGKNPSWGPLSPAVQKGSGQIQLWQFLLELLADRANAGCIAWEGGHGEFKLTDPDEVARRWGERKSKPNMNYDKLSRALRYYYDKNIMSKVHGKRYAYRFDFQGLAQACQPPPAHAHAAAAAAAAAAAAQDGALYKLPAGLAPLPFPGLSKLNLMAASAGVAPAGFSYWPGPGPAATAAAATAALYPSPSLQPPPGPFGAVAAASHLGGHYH
# Summary of the method: as §1
# ETV5 = ETV5 (Homo sapiens, UniProt P41161 1-510); conditions: protein: recombinant; tags: N-terminal GST; dsDNA, one strand shown
# Sequence of ETV5 (P41161 whole entry): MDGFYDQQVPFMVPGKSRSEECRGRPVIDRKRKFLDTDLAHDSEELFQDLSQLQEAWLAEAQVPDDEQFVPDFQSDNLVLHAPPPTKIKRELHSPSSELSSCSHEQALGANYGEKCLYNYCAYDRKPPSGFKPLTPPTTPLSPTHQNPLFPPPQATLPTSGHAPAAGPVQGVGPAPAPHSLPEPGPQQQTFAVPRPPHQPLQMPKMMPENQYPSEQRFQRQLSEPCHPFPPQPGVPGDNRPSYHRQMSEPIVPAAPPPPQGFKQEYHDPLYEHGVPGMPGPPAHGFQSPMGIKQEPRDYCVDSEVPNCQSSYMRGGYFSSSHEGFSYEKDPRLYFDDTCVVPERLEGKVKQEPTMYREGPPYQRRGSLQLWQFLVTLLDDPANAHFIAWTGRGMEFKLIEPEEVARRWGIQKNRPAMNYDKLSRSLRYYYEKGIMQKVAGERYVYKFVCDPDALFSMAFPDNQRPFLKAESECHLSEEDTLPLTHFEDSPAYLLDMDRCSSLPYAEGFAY
# Summary of the method: as §1
# HSF1 = HSF1 (Homo sapiens, UniProt Q00613 1-529); conditions: protein: recombinant; tags: N-terminal GST; chain copies: 3; dsDNA, one strand shown
# Sequence of HSF1 (Q00613 whole entry): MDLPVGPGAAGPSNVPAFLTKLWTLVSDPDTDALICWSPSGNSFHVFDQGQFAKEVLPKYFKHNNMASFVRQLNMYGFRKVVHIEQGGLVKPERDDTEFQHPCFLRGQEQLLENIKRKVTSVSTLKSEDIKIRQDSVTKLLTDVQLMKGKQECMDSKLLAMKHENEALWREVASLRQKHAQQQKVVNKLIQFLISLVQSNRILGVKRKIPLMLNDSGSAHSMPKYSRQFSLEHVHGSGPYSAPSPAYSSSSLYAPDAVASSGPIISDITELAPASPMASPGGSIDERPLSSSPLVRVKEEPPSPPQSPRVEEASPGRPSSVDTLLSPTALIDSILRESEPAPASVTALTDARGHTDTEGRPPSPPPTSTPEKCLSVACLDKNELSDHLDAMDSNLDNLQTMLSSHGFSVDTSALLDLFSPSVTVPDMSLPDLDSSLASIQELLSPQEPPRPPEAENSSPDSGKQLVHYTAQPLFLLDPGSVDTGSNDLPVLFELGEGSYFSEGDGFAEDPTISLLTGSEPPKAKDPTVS
# Summary of the method: as §1
# SPIC = target: T8, SPIC (Homo sapiens, UniProt Q8N5J4 1-248); conditions: protein: recombinant; tags: N-terminal GST; dsDNA, one strand shown
# T8 sequence: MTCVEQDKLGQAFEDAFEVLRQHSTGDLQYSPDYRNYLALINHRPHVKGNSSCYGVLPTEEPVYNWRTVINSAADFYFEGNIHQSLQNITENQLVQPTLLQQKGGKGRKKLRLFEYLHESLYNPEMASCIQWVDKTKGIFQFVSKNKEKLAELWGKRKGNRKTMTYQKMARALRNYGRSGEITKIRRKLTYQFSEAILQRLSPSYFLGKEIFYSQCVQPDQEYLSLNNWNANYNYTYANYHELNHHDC
# Summary of the method: as §1
# ELF4 = ELF4 (Homo sapiens, UniProt Q99607 1-663); conditions: protein: recombinant; tags: N-terminal GST; dsDNA, one strand shown
# Sequence of ELF4 (Q99607 whole entry): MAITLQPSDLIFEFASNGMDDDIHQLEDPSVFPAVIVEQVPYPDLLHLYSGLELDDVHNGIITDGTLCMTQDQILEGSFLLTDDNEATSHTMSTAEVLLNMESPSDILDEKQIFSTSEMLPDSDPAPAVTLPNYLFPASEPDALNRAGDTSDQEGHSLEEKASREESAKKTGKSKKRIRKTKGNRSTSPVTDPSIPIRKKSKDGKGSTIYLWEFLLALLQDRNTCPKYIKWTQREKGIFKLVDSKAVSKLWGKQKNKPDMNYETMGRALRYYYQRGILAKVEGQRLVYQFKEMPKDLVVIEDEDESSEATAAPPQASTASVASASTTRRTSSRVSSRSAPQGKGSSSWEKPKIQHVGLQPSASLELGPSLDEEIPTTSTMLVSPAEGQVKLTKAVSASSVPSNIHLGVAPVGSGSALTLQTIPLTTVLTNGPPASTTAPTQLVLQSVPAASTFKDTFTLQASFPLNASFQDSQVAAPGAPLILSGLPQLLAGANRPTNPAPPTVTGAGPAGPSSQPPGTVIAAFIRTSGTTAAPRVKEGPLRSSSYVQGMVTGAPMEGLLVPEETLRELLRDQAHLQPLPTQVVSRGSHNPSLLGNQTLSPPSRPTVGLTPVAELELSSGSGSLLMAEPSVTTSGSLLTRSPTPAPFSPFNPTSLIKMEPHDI
# Summary of the method: as §1
# ELK4 = target: T9, ELK4 (Homo sapiens, UniProt P28324-2 1-405); conditions: protein: recombinant; tags: N-terminal GST; dsDNA, one strand shown
# T9 sequence: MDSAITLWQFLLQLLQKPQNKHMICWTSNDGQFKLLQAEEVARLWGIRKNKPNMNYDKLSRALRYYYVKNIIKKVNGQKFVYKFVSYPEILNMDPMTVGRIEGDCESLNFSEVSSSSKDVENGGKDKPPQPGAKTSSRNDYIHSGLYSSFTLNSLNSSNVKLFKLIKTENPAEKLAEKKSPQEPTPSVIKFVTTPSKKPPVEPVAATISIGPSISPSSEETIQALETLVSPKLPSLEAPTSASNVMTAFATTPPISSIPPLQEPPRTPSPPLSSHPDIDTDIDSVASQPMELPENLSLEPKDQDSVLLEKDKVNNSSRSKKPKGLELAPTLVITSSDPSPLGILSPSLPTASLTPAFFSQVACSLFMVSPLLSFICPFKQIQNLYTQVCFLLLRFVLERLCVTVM
# Summary of the method: as §1
# ETV2 = target: T10, ETV2 (Homo sapiens, UniProt O00321 1-342); conditions: protein: recombinant; tags: N-terminal GST; dsDNA, one strand shown
# T10 sequence: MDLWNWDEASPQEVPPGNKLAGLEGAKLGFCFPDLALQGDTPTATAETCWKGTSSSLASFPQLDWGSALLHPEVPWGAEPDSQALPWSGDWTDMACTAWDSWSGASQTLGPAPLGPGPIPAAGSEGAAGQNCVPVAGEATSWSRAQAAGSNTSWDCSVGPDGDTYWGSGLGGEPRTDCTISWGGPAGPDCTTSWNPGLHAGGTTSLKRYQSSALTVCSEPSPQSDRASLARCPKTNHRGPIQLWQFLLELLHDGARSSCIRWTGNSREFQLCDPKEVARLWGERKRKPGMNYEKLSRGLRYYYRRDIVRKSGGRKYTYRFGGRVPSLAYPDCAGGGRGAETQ
# Summary of the method: as §1
# ELF3 = target: T11, ELF3 (Homo sapiens, UniProt P78545 1-371); conditions: protein: recombinant; tags: N-terminal GST; dsDNA, one strand shown
# T11 sequence: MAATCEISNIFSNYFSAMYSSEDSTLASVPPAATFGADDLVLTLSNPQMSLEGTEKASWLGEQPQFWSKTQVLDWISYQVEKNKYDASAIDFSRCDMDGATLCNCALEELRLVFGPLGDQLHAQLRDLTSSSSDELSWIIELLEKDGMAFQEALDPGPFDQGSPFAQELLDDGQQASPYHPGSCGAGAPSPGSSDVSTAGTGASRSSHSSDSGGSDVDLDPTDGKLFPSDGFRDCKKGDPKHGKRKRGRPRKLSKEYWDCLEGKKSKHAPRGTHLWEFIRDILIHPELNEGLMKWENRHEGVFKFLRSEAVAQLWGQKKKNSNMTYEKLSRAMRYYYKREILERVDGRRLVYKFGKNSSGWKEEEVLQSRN
# Summary of the method: as §1
# CRX = CRX (Homo sapiens, UniProt O43186 1-299); conditions: protein: recombinant; tags: N-terminal GST; dsDNA, one strand shown
# Sequence of CRX (O43186 whole entry): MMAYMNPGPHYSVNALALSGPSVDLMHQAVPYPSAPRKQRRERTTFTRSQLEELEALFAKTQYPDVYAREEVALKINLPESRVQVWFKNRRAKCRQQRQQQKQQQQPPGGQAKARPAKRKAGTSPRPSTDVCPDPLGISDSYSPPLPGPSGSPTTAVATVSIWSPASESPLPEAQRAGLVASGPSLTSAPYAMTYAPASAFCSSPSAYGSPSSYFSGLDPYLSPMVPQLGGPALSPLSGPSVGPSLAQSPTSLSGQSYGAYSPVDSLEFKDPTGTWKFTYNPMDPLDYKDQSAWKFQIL
# Summary of the method: as §1
# ETV1 = ETV1 (Homo sapiens, UniProt P50549 1-477); conditions: protein: recombinant; tags: N-terminal GST; dsDNA, one strand shown
# Sequence of ETV1 (P50549 whole entry): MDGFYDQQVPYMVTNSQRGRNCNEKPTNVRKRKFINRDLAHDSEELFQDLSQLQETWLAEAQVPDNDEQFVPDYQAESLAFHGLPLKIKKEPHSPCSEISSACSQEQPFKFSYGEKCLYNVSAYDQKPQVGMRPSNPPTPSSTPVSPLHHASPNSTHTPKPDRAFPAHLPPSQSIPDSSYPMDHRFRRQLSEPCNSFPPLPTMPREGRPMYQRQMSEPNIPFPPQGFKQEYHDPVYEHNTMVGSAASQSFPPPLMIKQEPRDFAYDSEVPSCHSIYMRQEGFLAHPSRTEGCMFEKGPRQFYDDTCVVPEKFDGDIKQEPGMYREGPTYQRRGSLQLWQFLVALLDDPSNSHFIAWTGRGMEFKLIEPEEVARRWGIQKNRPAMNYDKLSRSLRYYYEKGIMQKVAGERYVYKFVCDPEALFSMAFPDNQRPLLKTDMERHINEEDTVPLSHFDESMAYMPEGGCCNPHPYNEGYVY
# Summary of the method: as §1
sequence,measurement,setting,value
TAGCTA,binding signal,FLI1,"1.22 fold enrichment (6-mer frequency, TF over GST control)"
same,binding signal,ELK1,"1.24 fold enrichment (6-mer frequency, TF over GST control)"
same,binding signal,GABPA,"1.21 fold enrichment (6-mer frequency, TF over GST control)"
same,binding signal,ERG,"1.22 fold enrichment (6-mer frequency, TF over GST control)"
same,binding signal,ELF1,"1.25 fold enrichment (6-mer frequency, TF over GST control)"
same,binding signal,EHF,"1.22 fold enrichment (6-mer frequency, TF over GST control)"
same,binding signal,SPI1,"1.2 fold enrichment (6-mer frequency, TF over GST control)"
same,binding signal,SPIB,"1.22 fold enrichment (6-mer frequency, TF over GST control)"
same,binding signal,ELK3,"1.29 fold enrichment (6-mer frequency, TF over GST control)"
same,binding signal,FEV,"1.22 fold enrichment (6-mer frequency, TF over GST control)"
same,binding signal,ETV5,"1.24 fold enrichment (6-mer frequency, TF over GST control)"
same,binding signal,HSF1,"1.47 fold enrichment (6-mer frequency, TF over GST control)"
same,binding signal,SPIC,"1.22 fold enrichment (6-mer frequency, TF over GST control)"
same,binding signal,ELF4,"1.28 fold enrichment (6-mer frequency, TF over GST control)"
same,binding signal,ELK4,"1.3 fold enrichment (6-mer frequency, TF over GST control)"
same,binding signal,ETV2,"1.27 fold enrichment (6-mer frequency, TF over GST control)"
same,binding signal,ELF3,"1.17 fold enrichment (6-mer frequency, TF over GST control)"
same,binding signal,CRX,"1.58 fold enrichment (6-mer frequency, TF over GST control)"
same,binding signal,ETV1,"1.27 fold enrichment (6-mer frequency, TF over GST control)"
